Compound activity deposited in PubChem by National Center for Advancing Translational Sciences (NCATS).
This is a sample that favours compounds with a hit; in the whole collection about 8% have one here.
FMDV inh = blocks foot and mouth disease virus; FMDV antiviral cell-based qHTS; Potency, µM (titrated, usually from 57.9 µM), for inactives: at the top dose activity change, negative = inhibition, most hits filed as inhibitors; 410,000 tested, 1.2% active; calls by dose curve; tested in HEK293T cells; also: read-out not given here; potency is read from the fitted curve at half-maximal effect; % is scaled to controls: 0 for no effect and ±100 for the full control effect; nearly all actives have a fitted effect of over 45% in size
HCMV antiviral = human cytomegalovirus inhibition; 410,000 tested, 4.5% active; AID 1259415; activity change, negative = inhibition, % at 57.5 µM; HFF cells, HCMV-luciferase reporter, 72 h; active compounds read low; in the data active = activity change below about -60%; inconclusive = no clear call, values can overlap the other calls; inactive = above about -39%; also: % is scaled to controls: 0 for no effect and ±100 for the full control effect
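After 16 h attachment at 37C, HFF cells received test compound and HCMV-luciferase (1 PFU/cell); reporter luminescence read 72 h later, data normalized against buffer-only and known inhibitor Salinomycin.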
HCV inhibitor = blocks hepatitis C virus | Huh7.5.1 HCVcc-Cre infection, luciferase reporter, 44 h | Potency, µM (titrated, usually from 41.8 µM), without a hit: top-dose activity change, negative = inhibition, hits mostly inhibitors | 340,000 tested, 3.4% active | AID 651820; active = well fitted inhibition curve with a large enough effect; inconclusive = small, poorly fitted or top-dose-only effect, or another doubt; inactive = no such curve, though single readings can be large or run the other way; also: potency is read from the fitted curve at half-maximal effect; % is scaled to controls: 0 for no effect and ±100 for the full control effect
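Antiviral activity was scored by luciferase reporter output from cells infected with HCVcc-Cre (~0.5 moi) in presence of compound, 44 h infection period, cells seeded 1,000/well 4 h prior.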
LASV entry inh = blocks Lassa virus binding to or entry into cells; Lassa virus pseudotype entry inhibition, cell reporter; Potency, µM (titrated, usually from 37.9 µM), for the others: top-dose activity change, negative = inhibition, most hits filed as inhibitors; 300,000 tested, 1.2% active; AID 540256; calls by dose curve; tested in HEK293 cells; also: potency is read from the fitted curve at half-maximal effect; % is scaled to controls: 0 for no effect and ±100 for the full control effect; nearly all actives have a fitted effect of over 50% in size
Marburg entry inh = Marburg virus entry inhibition. Marburg virus pseudotyped entry inhibition, cell reporter. Potency, µM (titrated, usually from 37.8 µM), for the others: top-dose activity change, negative = inhibition, actives largely listed as inhibitors. 300,000 tested, 1.8% active. AID 540276; calls by dose curve; tested in HEK293 cells; also: potency is read from the fitted curve at half-maximal effect; % is scaled to controls: 0 for no effect and ±100 for the full control effect
SARS PLP yeast = SARS-CoV PLP inhibition in yeast; 330,000 tested, 0.19% active; Potency, µM (doses to about 32.9 µM), for the others: at the top dose activity, positive = growth rescue, most hits filed as activators; S. cerevisiae expressing SARS-CoV PLpro, growth rescue; calls by dose curve; also: potency is read from the fitted curve at half-maximal effect; 0% is about no effect; nearly all actives have a fitted effect of over 55% in size
The depositor's hits bear a star; ? = inconclusive; · = no result shown; [ ] = remark or other dose.

SMILES	FMDV inh	HCMV antiviral	HCV inhibitor	LASV entry inh	Marburg entry inh	SARS PLP yeast
O=C(c1ccco1)N1CCN(c2ncnc3c(-c4ccccc4)nsc23)CC1	5.2%	118.7	22.4µM*	?	?	-7.3%
NS(=O)(=O)c1ccc(NC(=O)N2c3ccccc3Sc3ccccc32)cc1	·	-63.5*	-6.0%	?	-11.8%	-13.8%
COc1cccc(/C=C2\SC(=S)N(CCC(=O)NC3C=CS(=O)(=O)C3)C2=O)c1 (centres undefined)	7.0%	-33.5	?	·	·	-0.4%
CCn1c2ccccc2c2cc(NC(=O)COc3ccccc3OC)ccc21	0.0%	-27.1	?	?	?	0.7%
O=C(c1ccc(Cl)s1)N1CCN(c2nc3ccccc3s2)CC1	?	-27.8	8.2%	·	3.6%	-15.6%
O=S(=O)(c1ccc2ccccc2c1)N1CCC(c2nc(-c3ccncc3)no2)CC1	?	-73.4*	8.91µM*	-12.9%	?	0.2%
COc1cccc(NC(=O)c2c(C)oc3nc(C)nc(N4CCCC4)c23)c1	-3.9%	87.8	·	?	·	·
CCCCCC(=O)Nc1ccc(N2CCN(CC)CC2)c(Cl)c1	?	60.2	22.4µM*	-0.8%	2.2%	9.8%
Cc1c(O)c2c3c(cccc3c1O)C(=O)N(c1ccccc1)C2=O	22.4µM*	?	?	-17.1%	-38.1%	-33.4%
CCOC(=O)c1cc([N+](=O)[O-])c([N+](=O)[O-])cc1NC(C)=O	?	-100.2*	?	-12.9%	?	-134.8%
CCOc1ccc(-n2c(SCC(=O)Nc3cc(C)on3)nc3c([nH]c4ccccc43)c2=O)cc1	-15.8%	-35.1	22.4µM*	-18.4%[46.1 µM]	·	3.9%
CCOc1ccc(NC(=O)N2CCN(S(=O)(=O)c3ccc4c(ccn4C)c3)CC2)cc1	-8.7%	?	·	-5.3%[46.1 µM]	·	·
C=CCn1c(SCN2C(=O)c3ccccc3C2=O)nc2ccc(Cl)cc2c1=O	15.8µM*	20.8	-6.2%	3.0%	1.7%	-3.3%
Cc1cc([N+](=O)[O-])ccc1-c1ccc(C2Nc3ccccc3C(=O)N2O)o1 (centres undefined)	-28.2%	-98.9*	11.2µM*	?	?	-24.1%
CC(=O)c1ccc(NC(=O)CN2C(=O)c3cccnc3Sc3ccccc32)cc1	-24.4%	8.7	·	2.4%[46.1 µM]	·	·
Cc1ccc(C(=O)c2cn(Cc3ccccc3)c3ccccc3c2=O)cc1	-22.6%	-63.1*	·	-23.0%[46.1 µM]	-10.7%[46.1 µM]	·
COc1ccc(-c2noc(CNC(=O)c3ccccc3Br)n2)cc1	-17.9%	-62.9*	·	-17.2%[46.1 µM]	-2.0%[46.1 µM]	·
O=C(Nc1cccc(Cl)c1)C1CCCN1S(=O)(=O)c1cccc2cccnc12 (centres undefined)	-7.5%	14.0	·	·	?	·
CN(CC(=O)Nc1ccc(Cl)cc1F)S(=O)(=O)c1ccc2c(c1)n(C)c(=O)c(=O)n2C	-11.0%	-5.9	·	12.9%[46.1 µM]	9.7%[46.1 µM]	·
O=C(Nc1nccs1)C1(S(=O)(=O)c2ccc(Cl)cc2)CC1	-8.5%	13.5	-12.1%	2.2%	-3.5%	5.1%
CCOC(=O)Cn1c(=O)n(C2CCCCC2)c2nc(-c3ccc(Cl)cc3)nc(C(N)=O)c21	-11.3%	13.8	·	-0.9%[46.1 µM]	·	·
O=C(O)c1cc2c(N3CCC(Cc4ccccc4)CC3)ncnc2s1	-20.1%	-27.5	11.7%	-10.1%	17.3%[46.1 µM]	-1.2%
CC(C)(C)c1ccc(C(=O)NNC(=S)NC(=O)c2cccnc2)cc1	5.2%	?	?	?	?	0.2%
COc1ccc2oc(C(=O)NC3(C)CCS(=O)(=O)C3)c(C)c2c1 (centres undefined)	32.8%	-100.9*	?	27.5%	?	4.0%
Cc1ccc(Cl)cc1N1CCN(C(=O)c2ccc3c(c2)N(Cc2ccccc2F)C(=O)c2ccccc2S3(=O)=O)CC1	-20.7%	?	·	?	?	·
SMILES	FMDV inh	HCMV antiviral	HCV inhibitor	LASV entry inh	Marburg entry inh	SARS PLP yeast
CCOc1nc2cccc(C(=O)OC(C)OC(=O)OC3CCCCC3)c2n1Cc1ccc(-c2ccccc2-c2nn[nH]n2)cc1 (centres undefined)	-8.3%	-85.5*	·	·	·	·
COc1ccccc1OCCn1c(COc2cc(C)ccc2C)nc2ccccc21	6.8%	44.5	·	-18.7%[46.1 µM]	-1.3%[46.1 µM]	·
CC(=O)N1CCCc2cc(S(=O)(=O)N(C)CC(=O)Nc3ccc(C(C)C)cc3)ccc21	-17.6%	-32.4	·	-27.6%[46.1 µM]	·	·
CCc1ccc(C(=O)N/N=C/c2ccncc2)s1	55.6%	38.3	12.6µM*	·	·	-0.7%
CN(CC(=O)Nc1c(Cl)cccc1Cl)C(=O)c1ccccc1SCC(=O)N1CCCC1	-7.0%	50.6	10.9%	-18.5%	3.2%[46.1 µM]	10.4%
COc1ccc(C)cc1NC(=O)C(Sc1nnc(Nc2cc(C)ccc2OC)s1)c1ccccc1 (centres undefined)	6.5%	?	10µM*	-0.6%	?	17.4%
O=C(O)c1cccc(N2C(=O)c3cc([N+](=O)[O-])cc4cc([N+](=O)[O-])cc(c34)C2=O)c1	35.5µM*	-17.9	?	·	·	5.0%
O=C(CCc1ccccc1)Nc1cc2c3c(c1)CCC(=O)N3CCC2	-5.5%	-99.0*	?	-12.7%	-2.5%	0.7%
OC(CNCCC(c1ccccc1)c1ccccc1)COc1ccccc1 (centres undefined)	-2.0%	?	12.6µM*	?	?	1.6%
COc1ccc(/C=C/c2ccc3cccc(O)c3n2)cc1Br	51.4%	104.3	?	·	·	-1.0%
O=C(NCCc1ccc2c(c1)OCCO2)c1cc(F)cc(F)c1	-7.1%	?	?	?	-0.1%	-25.1%
CCOC(=O)Cc1csc(NC(=O)/C=C/c2ccc(Br)o2)n1	?	?	?	·	·	-1.4%
Cc1ncsc1C(=O)N1N=C2/C(=C/c3ccccc3)CCCC2C1c1ccccc1 (centres undefined)	?	56.4	?	?	11.2µM*	-12.3%
CCCCCn1c(=O)[nH]c2cc(C(=O)N3CCN(c4ccc(F)cc4)CC3)ccc2c1=O	?	-76.0*	?	-1.3%[46.1 µM]	-15.9%[46.1 µM]	·
CSc1ccc(CN2CCC2(C)C(=O)Nc2cnc3ccccc3c2)cc1 (centres undefined)	-14.7%	-9.3	·	·	·	·
CCN1CCC(O)(/C=C/c2ccc(C(C)C)cc2)C(C(=O)/C=C/c2ccc(C(C)C)cc2)C1 (centres undefined)	31.6µM*	-61.0*	7.94µM*	14.1µM*	?	·
CCCSCCCNC(=O)C1CCN(c2nn3cc(-c4ccc(F)cc4)nc3s2)CC1	6.1%	0.0	·	16.4%[46.1 µM]	·	·
CCc1cccc(NC(=O)Cn2c(=O)n(Cc3ccccc3)c(=O)c3c2c2cc(OC)ccc2n3C)c1	-3.7%	26.8	·	15.8%[46.1 µM]	·	·
NC(=O)c1cc([N+](=O)[O-])ccc1NCc1cccc([N+](=O)[O-])c1	15.5%	92.2	4.7%	·	·	2.1%
CCc1cccc(C)c1Nc1c(-c2ccc(SC)cc2)nc2sccn12	10.3%	70.6	·	8.3%[46.1 µM]	?	·
O=C(NCc1ccco1)C1=COC2=NC(=O)N(Cc3ccccc3)CCN12	·	-8.3	·	·	·	·
